# Measurements from PubChem BioAssay AID1347074 (Center for Chemical Genomics, University of Michigan, 2019).
# In all, about 47,000 compounds went through this assay and about 2,800 (6%) were called active. Many of the other results were omitted from the sample, so actives are more common in it than they were. A number with no mark means an inactive call. Cut-off read from the data, not from the text of the source: active = z-score above about 3 (passing the limit was not always enough); inactive = the rest.
# Target: Endoribonuclease Dicer (Homo sapiens) (UniProt Q9UPY3)
# Test: inhibitors of Dicer pre-microRNA processing, primary screen, biochemical, cat-ELCCA, chemiluminescence (AID 1347074);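 note: plate controls were vehicle for no effect and no enzyme for full effect; higher signal means more uncleaved substrate so more Dicer inhibition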
# Conditions: cat-ELCCA pre-miR-21 Dicer processing, at 25 µM, hits give high values
# Chain of Endoribonuclease Dicer (Homo sapiens) (Q9UPY3 whole entry, looked up): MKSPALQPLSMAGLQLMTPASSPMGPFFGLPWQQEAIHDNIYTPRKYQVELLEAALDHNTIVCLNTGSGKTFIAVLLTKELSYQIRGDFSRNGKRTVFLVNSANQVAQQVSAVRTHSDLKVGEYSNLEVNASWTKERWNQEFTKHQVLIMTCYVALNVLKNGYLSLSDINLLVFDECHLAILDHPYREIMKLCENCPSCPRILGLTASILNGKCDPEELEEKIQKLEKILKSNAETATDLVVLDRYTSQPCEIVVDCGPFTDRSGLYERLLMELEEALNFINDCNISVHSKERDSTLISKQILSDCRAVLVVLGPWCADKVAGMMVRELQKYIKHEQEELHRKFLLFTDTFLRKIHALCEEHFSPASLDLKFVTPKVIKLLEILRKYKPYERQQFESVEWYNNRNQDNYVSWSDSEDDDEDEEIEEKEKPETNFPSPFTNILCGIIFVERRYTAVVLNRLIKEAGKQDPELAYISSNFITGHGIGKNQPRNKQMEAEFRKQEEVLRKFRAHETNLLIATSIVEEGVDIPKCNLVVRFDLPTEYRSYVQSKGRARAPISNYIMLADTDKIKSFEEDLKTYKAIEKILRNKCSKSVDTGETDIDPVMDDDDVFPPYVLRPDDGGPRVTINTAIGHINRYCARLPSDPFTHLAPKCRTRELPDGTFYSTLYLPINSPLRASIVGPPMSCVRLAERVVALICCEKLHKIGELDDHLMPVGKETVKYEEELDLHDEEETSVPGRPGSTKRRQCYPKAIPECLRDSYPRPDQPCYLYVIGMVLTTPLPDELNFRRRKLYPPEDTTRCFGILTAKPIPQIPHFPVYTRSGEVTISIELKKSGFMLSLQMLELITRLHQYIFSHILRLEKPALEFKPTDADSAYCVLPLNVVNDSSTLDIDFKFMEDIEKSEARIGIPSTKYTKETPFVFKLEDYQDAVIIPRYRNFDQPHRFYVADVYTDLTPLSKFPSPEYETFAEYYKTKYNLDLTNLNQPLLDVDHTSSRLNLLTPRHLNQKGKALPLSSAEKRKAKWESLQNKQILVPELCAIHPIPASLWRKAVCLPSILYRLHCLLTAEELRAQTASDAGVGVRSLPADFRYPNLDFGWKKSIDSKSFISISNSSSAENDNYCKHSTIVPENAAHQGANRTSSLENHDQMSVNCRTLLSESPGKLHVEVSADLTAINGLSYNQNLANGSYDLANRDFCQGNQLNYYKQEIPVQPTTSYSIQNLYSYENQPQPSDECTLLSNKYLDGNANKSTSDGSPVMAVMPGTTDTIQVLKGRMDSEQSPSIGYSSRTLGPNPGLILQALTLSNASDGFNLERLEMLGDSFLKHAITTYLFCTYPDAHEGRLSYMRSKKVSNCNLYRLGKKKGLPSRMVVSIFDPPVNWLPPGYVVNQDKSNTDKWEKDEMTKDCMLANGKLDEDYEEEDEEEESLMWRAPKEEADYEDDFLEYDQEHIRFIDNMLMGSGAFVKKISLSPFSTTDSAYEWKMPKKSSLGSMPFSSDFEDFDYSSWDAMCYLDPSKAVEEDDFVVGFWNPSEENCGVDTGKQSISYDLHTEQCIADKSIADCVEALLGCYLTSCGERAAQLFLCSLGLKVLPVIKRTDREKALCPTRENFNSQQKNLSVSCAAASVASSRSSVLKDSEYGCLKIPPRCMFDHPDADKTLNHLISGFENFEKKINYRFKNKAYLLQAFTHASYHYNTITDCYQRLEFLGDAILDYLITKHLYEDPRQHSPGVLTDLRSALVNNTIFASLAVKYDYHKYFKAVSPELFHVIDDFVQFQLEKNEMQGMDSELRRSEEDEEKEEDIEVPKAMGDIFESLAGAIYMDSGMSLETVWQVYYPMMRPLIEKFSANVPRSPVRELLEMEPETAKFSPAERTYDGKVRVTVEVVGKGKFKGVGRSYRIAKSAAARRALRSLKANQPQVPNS
row,SMILES,z-score
1,Cc1cccn2cc(-c3cccc(S(=O)(=O)N4CCCCC4)c3)nc12,0.61
2,COc1ccccc1-c1coc2cc(OC(=O)c3ccccc3Cl)ccc2c1=O,0.93
3,CSc1sc(C(=O)NN)cc1C#N,1.26
4,NC(=O)c1c(NC(=O)CSc2nc3ccccc3o2)sc2c1CCC2,0.14
5,O=C(Nc1ccc2c(c1)OCC1CCCN21)C1=Cc2ccccc2OC1 (stereo not given),4.37 (active)
6,Fc1ccc(-c2cc3ncc4c(n3n2)-c2cc(F)ccc2OC4)cc1,-1.86
7,Cc1cc(C)c(C(=O)NC(=O)Nc2c(Cl)cc(Cl)cc2Cl)c(C)c1,0.37
8,CCOc1ccccc1C1Nc2c(C)cccc2-c2cc(C)nn21 (stereo not given),4.42 (active)
9,COc1ccc(-c2cnc3cc(-c4ccc(Cl)cc4)nn3c2N)cc1OC,1.34
10,Nc1nc(/C=C/c2ccc(O)cc2)nc(-c2ccccc2O)n1,5.62 (active)
11,COc1cccc(C2Oc3ccccc3C3CC(c4ccccc4O)=NN32)c1OC (stereo not given),6.13
12,COc1cc2c(cc1OC)C(c1ccccc1)=NC(C)(C)C2,0.36
13,CC(C)c1cc(C(C)C)c(S(=O)(=O)NCc2cccnc2)c(C(C)C)c1,-0.34
14,CC(C)c1nnc(NC(=O)Cn2c(=O)sc3ccccc32)s1,0.59
15,CC(C)OC(=O)C1C(=O)CC(C)(O)C(C(=O)OC(C)C)C1c1ccc(O)cc1 (stereo not given),-0.2
16,CN(C)c1ccc(C(=S)c2ccc(N(C)C)cc2)cc1,0.42
17,COc1cc(OC)cc(-c2nc3n(n2)C(c2ccc(OC)c(OC)c2)C2=C(CC(C)(C)CC2=O)N3)c1 (stereo not given),0.99
18,Cc1c(Cc2c(F)cccc2Cl)c(=O)oc2cc(OC(=O)c3ccccc3Cl)ccc12,-0.2
19,O=C(Cn1nnc(-c2ccccc2Oc2ccc(Cl)cc2Cl)n1)NNC(=S)Nc1ccccc1C(F)(F)F,4.43 (active)
20,O=C(NCc1ccc2c(c1)OCO2)c1ccc(Cn2cc(Cl)cn2)cc1,1.8
21,Cc1cc(O)cc(C)c1/C=C1\NC(=O)NC1=O,0.4
22,CCOC(=O)c1c(N)sc2c1CC(C)(C)OC2,-0.32
23,CCc1ccc(S(=O)(=O)Nc2cc(Cl)c3oc(=O)sc3c2)cc1,14.8 (active)
24,CCOc1ccc(S(=O)(=O)n2ccnc2)c2ccccc12,3.38 (active)
25,CCOc1ccc(-c2nc(-c3ccc(C)nc3OC)no2)cc1,0.23

row,SMILES,z-score
1,COc1cccc(C2Nc3ccccc3-c3cc(C)nn32)c1O (stereo not given),-0.43
2,Cc1cccc(NC(c2ccc3c(c2)OCO3)c2ccc3ccc(C)nc3c2O)n1 (stereo not given),1.45
3,Cc1cc(=O)[nH]c(SCc2cn3c(C)cc(C)nc3n2)n1,2.76
4,O=C(OCCN1CCCCC1)C1COc2ccccc2O1 (stereo not given),3.41 (active)
5,CCCc1cc(=O)oc2c1c(C)nn2-c1cccc(Cl)c1,-1.83
6,CCCc1cc(-c2n[nH]c(C)c2-c2ccc3c(c2)OCCO3)c(O)cc1O,7.51 (active)
7,CCOC(=O)C1=C(C)Nc2nnnn2C1c1ccc(O)cc1 (stereo not given),-2.24
8,O=c1[nH]c(SCc2ccccc2)nnc1-c1ccccc1,0.5
9,COc1cc(CN(Cc2ccccc2)C(=S)Nc2c(C)cccc2C)cc(OC)c1OC,1.24
10,Cc1ccc(S(=O)(=O)NC(=O)Nc2nc(-c3ccc(F)c(F)c3)cs2)cc1,-0.18
11,Cc1ccc(S(=O)(=O)Nc2cccc(CCc3ccccn3)c2)cc1,-0.8
12,CCOC(=O)c1c(N/N=C\c2ccccc2O)n[nH]c1C,1.01
13,C=CCOc1cccc(C2c3c(oc4ccccc4c3=O)C(=O)N2c2ccc(C)cn2)c1 (stereo not given),0.54
14,CC(C)(C)OC(=O)n1ccc2cc(Br)ccc21,3.27 (active)
15,Cc1cc(C)c2c(n1)sc1c(=O)n(/N=C/c3ccc4c(c3)OCO4)c(C)nc12,-0.06
16,CC(C)N1CCC(=O)N(c2ccccc2Cl)C1=O,5.02 (active)
17,CCOC(=O)c1nnn2c1nc(N1CCN(c3ccccc3)CC1)c1ccccc12,0.67
18,COCCCNC(=O)Cn1cc(C(=O)C2CC2)c2ccccc21,1.99
19,COc1cc(OC)cc(-c2nc(-c3ccc(-c4ccccc4)nc3OC)no2)c1,1.1
20,COc1cc(C2C3=C(CC(C)(C)CC3=O)Nc3ncnn32)ccc1OC(C)C (stereo not given),3.67 (active)
21,CCOC(=O)c1c(NC(=O)c2sc3nc(C)cc(COC)c3c2N)sc2c1CCCC2,-1.64
22,O=C(O)/C=C/C(=O)N1CCN(c2nccc(C(F)(F)F)n2)CC1,0.2
23,FC(F)(F)c1nc(-c2ccccc2)ncc1-c1nnnn1-c1ccccc1,3.06 (active)
24,Cc1ccc(N=C2SC3(CC3)C(=O)N2c2ccc(C)cc2)cc1,0.49
25,COC(=O)c1ccc(C2Nc3ccccc3NC3=C2C(=O)CC(c2ccccc2)C3)cc1 (stereo not given),3.94 (active)

row,SMILES,z-score
1,Cc1oc2cc(Br)c(OC(=O)c3ccco3)cc2c1C(=O)OC(C)C,1.65
2,O=C(NCc1cccnc1)c1cnc2ccccc2n1,0.67
3,NC(=S)N/N=C/c1ccc(Cl)c(Cl)c1,-1.14
4,Cc1ccc(C2Nc3cccc4cccc(c34)N2)cc1,3.06 (active)
5,Cc1ccc(-c2cc3nccc(-c4ccccc4O)n3n2)cc1,3.02 (active)
6,O=S(=O)(c1ccc(Cl)cc1)N1CCN(c2cc(C(F)(F)F)nc3ccccc23)CC1,-1.11
7,Cc1nc2cc(NCc3ccccn3)ccc2n1C,3.02 (active)
8,CNC(=O)CSc1nc2ccccc2[nH]1,1.43
9,O=C(NCCc1c[nH]c2ccccc12)C(=O)NCC1CCCO1 (stereo not given),-1.03
10,COc1ccc(/C=C/c2noc(-c3ccccc3O)n2)cc1OC,0.89
11,O=C1C(=O)N(CCCN2CCOCC2)C(c2ccco2)/C1=C(\O)c1ccc(F)cc1 (stereo not given),2.92
12,Cc1c2occ(-c3ccccc3)c2cc2c1oc(=O)c1ccccc12,2.4
13,Cc1cccc(C)c1NC(=S)NCCC(=O)O,1.63
14,O=C1C(=O)N(CCCn2ccnc2)C(c2ccncc2)/C1=C(\O)c1ccc(Cl)cc1 (stereo not given),1.19
15,CC(C)C(=O)NNc1ncc(C(F)(F)F)cc1Cl,0.4
16,Nc1cc(-c2ccccc2)nn1-c1ccccc1,-0.41
17,Cc1nc(-c2ccc(C(F)(F)F)cc2)[nH]c(=O)c1Oc1ccc(Cl)cc1Cl,0.23
18,CN(C)S(=O)(=O)N(CC(=O)NC1CC2CCC1C2)c1ccccc1 (stereo not given),-1.13
19,CCOCCOC(=O)C1=C(C)NC2=C(C(=O)CC(c3cccs3)C2)C1c1ccc(OC(C)=O)cc1 (stereo not given),0.06
20,O=S(=O)(c1ccc(C2Nc3ccc(Cl)cc3C3C=CCC32)cc1)N1CCOCC1 (stereo not given),-0.43
21,CC1=N/C(=C/c2ccccc2O)C(=O)O1,0.13
22,COc1cc(O)ccc1C1Nc2c(C)cc(C)cc2-c2cc(C)nn21 (stereo not given),2.86
23,Cc1cc(NC(=O)Nc2ccccc2)n(-c2ccccc2)n1,-0.46
24,CCc1ccccc1N1CC23C=CC(O2)C(C(=O)OC(C)C)C3C1=O (stereo not given),-0.64
25,CC(C)NC(=O)NNc1cc(N(C)C)c(C#N)c(N(C)C)n1,-3.01

row,SMILES,z-score
1,CCOC(=O)c1c(C)oc2ccc(OCc3ccc(C(=O)OC)cc3)cc12,0.32
2,CC1=C(C(N)=O)C(c2ccc(F)cc2)n2nnnc2N1 (stereo not given),-0.27
3,COC(=O)COc1c(C)cc(-c2nn(C)c(=O)c3ccccc23)cc1C,-1.18
4,CCOc1ccc(/C(O)=C2\C(=O)C(=O)N(c3nccs3)C2c2ccc(F)cc2)cc1 (stereo not given),0.2
5,COc1ncnc2sc(C(=O)O)c(C)c12,0.21
6,CC1(C)N=C(N)N=C(N)N1c1cc(Cl)c(Cl)cc1Cl,-0.47
7,CC1CCc2c(sc3ncnc(SC(C)C(=O)O)c23)C1 (stereo not given),-0.91
8,CCOC(=O)CSC(=NC)NNC(=O)c1c(C)nc2cc(C)ccn12,-0.21
9,Cc1ccc(N2C(=O)c3oc4cc(C)c(C)cc4c(=O)c3C2c2ccc(O)cc2)nc1 (stereo not given),0.43
10,CCN(C(=S)Nc1c(C)cccc1C)c1ccccc1,3.03 (active)
11,Oc1c(Cl)cc(Cl)c(Cl)c1Cc1c(O)c(Cl)cc(Cl)c1Cl,13.8 (active)
12,C=CCOc1ccc2c(=O)cc(C(=O)OCC)oc2c1,-0.35
13,O=C(CN1C(=O)/C(=C/c2ccccc2Cl)N=C1c1ccccc1)c1ccccc1,0.22
14,CC1CCN(C(=S)NC2CC3CCC2C3)CC1 (stereo not given),2.37
15,CC1=N/C(=C/c2ccccc2Cl)C(=O)O1,3.5 (active)
16,CCOC(=O)c1ccc(NC(=S)N(Cc2ccccc2)C(C)C)cc1,-0.22
17,C/C(=N\NC1=NCCCN1)c1ccc(Cl)cc1,-0.42
18,COc1ccc(-n2ncc(C(=O)NCc3c(Cl)cccc3Oc3ccccc3)c2C)cc1,-2.95
19,CCCCOc1cc(O)c2c(=O)cc(-c3ccccc3)oc2c1,-0.66
20,COc1ccc(Cl)cc1NC(=O)CSc1nc2ncccc2[nH]1,3.45 (active)
21,COc1cccc(OC)c1C(=O)NC(=O)Nc1c(C)cc(Br)cc1C,-0.89
22,CC(Oc1cccc2c(=O)c3ccccc3oc12)C(=O)O (stereo not given),-0.48
23,O=C(c1cccs1)N1CCN(Cc2ccc3c(c2)OCO3)CC1,0.63
24,O=C(O)C1=Cc2cc(Cl)ccc2OC1,1.52
25,Oc1ccccc1-c1nc(/C=C/c2cccs2)no1,2.56
